Sampled rows, rich in hits. Any-hit rate of the full collection: about 6.1%.
DRD3 agonist = qHTS of D3 Dopamine Receptor Agonist: qHTS; D3R DiscoveRx beta-arrestin cells, luminescence, 90 min; actives 0.58% (n = 410,000); AID 652048, 2013; max activation, %; in the data active means max activation above about 30%
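Cells at 1500/well, incubated overnight, then treated with pinned compounds (dopamine as control) for 90 min at 37 degrees C. DiscoveRx reagent added for 30 - 60 minutes at room temperature; luminescence read.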
D1 ag = Allosteric Agonists of the Human D1 Dopamine Receptor: qHTS; D(1A) dopamine receptor (Homo sapiens), P21728; HEK293 T-REx D1 cells, calcium flux, agonist mode; activation, % at 2 µM; actives 1% (n = 360,000); AID 504660, 2011; in the data active means activation above about 30%
Target sequence (P21728 whole entry, looked up): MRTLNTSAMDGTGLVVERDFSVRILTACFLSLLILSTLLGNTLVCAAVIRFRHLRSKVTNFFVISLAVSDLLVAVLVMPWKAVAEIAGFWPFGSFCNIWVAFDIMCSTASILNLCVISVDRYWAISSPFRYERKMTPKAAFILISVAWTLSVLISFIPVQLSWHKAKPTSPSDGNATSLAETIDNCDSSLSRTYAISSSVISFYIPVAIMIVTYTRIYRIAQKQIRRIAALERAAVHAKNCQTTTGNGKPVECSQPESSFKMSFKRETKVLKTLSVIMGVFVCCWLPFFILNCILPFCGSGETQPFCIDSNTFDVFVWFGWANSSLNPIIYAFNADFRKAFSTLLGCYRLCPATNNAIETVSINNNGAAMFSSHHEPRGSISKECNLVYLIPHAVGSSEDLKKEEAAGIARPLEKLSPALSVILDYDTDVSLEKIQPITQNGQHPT
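Inducible HEK293 T-REx D1 cells, force-coupled to calcium signalling, were plated at 4000 cells/well with tetracycline and held overnight at 30 C. After no-wash calcium dye loading, compound-evoked calcium rise over 180 s flagged agonists.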
DRD3 antagonist = qHTS of D3 Dopamine Receptor Antagonist: qHTS; D3R cells, DiscoveRx beta-arrestin luminescence, antagonist mode; stronger effect = lower value; actives 2.5% (n = 360,000); max response, negative = inhibition, %; D(3) dopamine receptor (Homo sapiens), P35462; AID 652054, 2013; in the data active means max response below about -50%; inconclusive means no clear call, values can overlap the other calls
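Cells plated overnight at 1500 cells/well, then exposed to library compounds with dopamine controls for 90 minutes at 37 degrees C. DiscoveRx reagent added for 30–60 minutes at room temperature; luminescence read, quantitative HTS format.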
D1 antagonist = Antagonist of Human D 1 Dopamine Receptor: qHTS | D(1A) dopamine receptor (Homo sapiens), P21728 | HEK293 TREx D1 cells, calcium flux, dopamine EC80; stronger effect = lower value | activity change, negative = inhibition, % at 10 µM | actives 3.2% (n = 360,000) | AID 504652, 2011; in the data active means activity change below about -30%
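HEK293 T-REx cells expressing inducible, force-coupled D1 receptor; no-wash Ca dye, 30–90 min RT. Cmpd → 180 s read at 1 Hz → EC80 DA → 180 s read.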
D1 potentiator = Potentiators of Human D1 Dopamine Receptor: qHTS. potentiation, % at 10 µM. HEK293 TREx D1 cells, calcium flux, dopamine EC20 potentiation. D(1A) dopamine receptor (Homo sapiens), P21728. actives 0.036% (n = 360,000); in the data active means potentiation above about 30%
Of the large screens only hits and unclear results are named; the others gave an inactive call.

O=C(O)CCNc1ccc(NCCC(=O)O)c2c1C(=O)c1ccccc1C2=O	DRD3 antagonist -82
O=[S+]([O-])(c1ccc2c(c1)OCCO2)N1CCN([S+](=O)([O-])c2ccc(F)cc2Cl)CC1	none (no result: DRD3 agonist, DRD3 antagonist)
COC(=O)C[C@H]1c2cc(F)cc(F)c2S(=O)(=O)N1C1CCN(Cc2ccccc2)CC1	DRD3 antagonist -68.7 (no result: D1 ag, D1 antagonist, D1 potentiator)
COc1ccc(C2=Nc3ccccc3NC(=O)C2N(Cc2ccccc2)C(=O)C2=NNC(=O)CC2)cc1 (centres undefined)	none (no result: D1 ag, D1 antagonist, D1 potentiator)
N/C(Cc1nc(-c2ccc(Br)cc2)cs1)=N\O	D1 antagonist -47
Cc1[nH]c2ccccc2c1/C=N/NC(=O)c1cc(C(C)(C)C)[nH]n1	DRD3 antagonist -59
O=C1/C(=C/c2ccccc2[N+](=O)[O-])COc2ccccc21	DRD3 antagonist -71 (no result: D1 antagonist)
CCCN1CN(Cc2ccccc2)CNC1=S	none
Cc1cc(C)nc(/N=C(\N)Nc2ccc(OCc3ccccc3)cc2)n1	D1 ag 102, D1 antagonist -38
Cc1cccc(NC(=O)c2cccc(N3C(=O)C4CCC(C)CC4C3=O)c2)c1C (centres undefined)	DRD3 antagonist inconclusive, D1 antagonist -49
COc1cc(NC(=NS(=O)(=O)c2ccccc2)c2ccccc2)ncn1	DRD3 antagonist -99.7 (no result: D1 ag, D1 antagonist, D1 potentiator)
O=C(Nc1ccc(S(=O)(=O)Nc2nccs2)cc1)c1cc(-c2ccccc2Cl)nc2ccccc12	DRD3 antagonist -85
O=[N+]([O-])c1ccc(/C=N/Nc2nc(N3CCCC3)nc(N3CCCC3)n2)o1	none
CN(C)C(=O)CSc1nnc2sc3ccccc3n12	none
COc1ccc(C(CNC(=O)c2ccc(Cl)c(NC(=O)c3cccs3)c2)N2CCCC2)cc1 (centres undefined)	DRD3 antagonist -68
O=C(C1CCN(S(=O)(=O)c2cccc3nonc23)CC1)N1CCN(c2ccccc2F)CC1	D1 antagonist -37 (no result: DRD3 antagonist)
CCN(CC)C(=O)CSc1nsc(SCC(=O)N(CC)CC)c1C#N	DRD3 antagonist -55
Cc1cccc(N2CCN(C(=O)c3cc4c(=O)n(C)c5ccccc5c4s3)CC2)c1C	none (no result: DRD3 antagonist)
O=C1NC(Cc2ccc(O)cc2)c2nc3cc(F)c(F)cc3c(=O)n2-c2ncccc21 (centres undefined)	none (no result: D1 ag, D1 antagonist, D1 potentiator)
CC(C)OC(=O)Nc1ccc(Oc2c(F)c(F)c(F)c(F)c2F)cc1	none
CCOc1ccccc1C1c2[nH]c3ccccc3c2C[C@H]2C(=O)N(C3CCN(Cc4ccccc4)CC3)CC(=O)N12 (some centres undefined)	DRD3 antagonist -104.8
CCOc1ccc(CNC(=O)c2ccc(Sc3ccc(Cl)cc3)c(NC(C)=O)c2)cc1	none
COc1cc(C(CCN2CCCC(C)C2)c2c(OC)cc(OC)c3c(-c4ccccc4)cc(=O)oc23)cc(OC)c1OC (centres undefined)	DRD3 antagonist -51
C=C1C(=O)[C@]23C[C@H]1CCC2[C@]1(C)CCC[C@@](C)(C(=O)O)C1C[C@@H]3O (some centres undefined)	DRD3 antagonist -89 (no result: D1 ag, D1 antagonist, D1 potentiator)
Cc1cccc(N(C)S(=O)(=O)c2ccc(-c3cnc(C4CC4)o3)cc2)c1	D1 antagonist -37.5
Cc1cc(C)nc(/N=c2/ssnc2Cl)c1	none
CO[C@@H]1[C@@H](O[C@@H]2O[C@H](C)[C@@H](O[C@H]3C[C@@](C)(O)[C@@H](O)[C@H](C)O3)[C@H](N(C)C)[C@H]2O)[C@@H](CC=O)C[C@@H](C)[C@@H](O[C@@H]2CC[C@H](N(C)C)[C@@H](C)O2)/C=C/C=C/C[C@@H](C)OC(=O)C[C@H]1OC(C)=O	none (no result: D1 ag, DRD3 antagonist, D1 antagonist, D1 potentiator)
CCN(CC)c1ccc2nc3c4ccccc4c(=O)cc-3oc2c1	D1 ag 41.8
CCN(CC)S(=O)(=O)c1ccc(C)c(NC(=S)NC2CCCCC2)c1	D1 antagonist -80
Cc1nc2ccc(S(=O)(=O)NC(C(=O)Nc3nc4ccc(Cl)cc4s3)C(C)C)cc2s1 (centres undefined)	D1 antagonist -40.6 (no result: D1 potentiator)
CN1C(=O)c2ccccc2Sc2ccc(NC(=O)NCc3cccc(Cl)c3)cc21	none (no result: DRD3 antagonist)
CCCCCCc1cc2cc(-c3nnc(-c4ccc(C)cc4)o3)c(=O)oc2cc1O	D1 ag 221 (no result: DRD3 antagonist)
CCN(CC)c1ccc([N+](=O)[O-])cc1/C=N/NC(=O)CC#N	none
Cc1ccc(Cn2c(=N)n(CC(O)COc3ccccc3)c3ccccc32)cc1 (centres undefined)	D1 ag 42
CCn1cc(Cl)c(C(=O)NNC(=O)CCn2ccc([N+](=O)[O-])n2)n1	none
CCN1CCN(c2c(S(=O)(=O)c3ccc(C)c(C)c3)cnc3cc(OC)c(OC)cc23)CC1	D1 antagonist -66 (no result: DRD3 antagonist)
O=C(O)COc1ccc(/C=C/C(=O)c2ccc(C3CCCCC3)cc2)cc1	DRD3 antagonist inconclusive
Cc1ccc(-c2nc3c(C)cccn3c2Nc2ccccc2C)s1	none (no result: DRD3 antagonist)
CCOC1=C2[C@H](c3ccccc3)N(S(=O)(=O)c3ccc(C)cc3)C[C@H]2n2c(=O)n(-c3ccccc3)c(=O)n2C1	none (no result: D1 ag, D1 antagonist, D1 potentiator)
FC(F)(F)Oc1ccccc1C(c1nnnn1C1CCCC1)N1CCN(C/C=C/c2ccccc2)CC1 (centres undefined)	DRD3 antagonist -97 (no result: D1 ag, D1 antagonist, D1 potentiator)
Cc1csc(NC(=O)CCNS(=O)(=O)c2ccc3c(c2)c(=O)n(C)c(=O)n3C)n1	DRD3 antagonist -93
CS(=O)(=O)N1CCc2cc(C(=O)N3CCN(c4ccc(F)cc4)CC3)ccc21	none
CC(C)N(C(=O)[C@H]1C[C@H](CC(=O)NCCN2CCOCC2)C(=O)N2CCc3c([nH]c4ccc(Cl)cc34)[C@]12C)C(C)C	DRD3 antagonist -52.6 (no result: D1 ag, D1 antagonist, D1 potentiator)
COc1ccc(C(=O)Nc2ccc(SC(F)F)cc2)cc1	D1 ag 46
CC1CCN(C(=O)COC(=O)c2ccc3ccccc3n2)CC1	none (no result: D1 ag, D1 antagonist, D1 potentiator)
CSc1cccc(NC(=S)N(CCCN2CCC(C)CC2)Cc2cccs2)c1	DRD3 antagonist -76
CCOc1ccc(-n2nc(CO)c(C(=O)NCC(C)O)n2)cc1 (centres undefined)	none (no result: DRD3 antagonist)
CN(C)CCNC(=O)c1ccc(CS(=O)(=O)c2c(Cl)cccc2Cl)o1	none
FC(F)Sc1ccc(NC(=S)NC2CCCC2)cc1	D1 antagonist -34
CCN=C1S/C(=C\c2cn(C(C)=O)nc2-c2ccccc2)C(=O)N1CC	DRD3 agonist 64
COc1ccccc1N1CCN(C(=O)C(=O)c2c[nH]c3ccccc23)CC1	D1 antagonist -30

Compound activity (PubChem)
